“And” between values parts separate entries of the source, which are not always exact repeats. Equal entries are not always repeated. Results filed as inconclusive are left out. Entries that show only a call come without a potency. Where a structure was tested more than once in an assay, its records may differ in their call. The source made the active and inactive calls. Calls follow the shape of the full dose curve.
target: Retinoic acid receptor RXR-alpha (Homo sapiens) (UniProt P19793); test: qHTS assay to identify small molecule agonists of the RXR signaling pathway (AID 1159527); details: HEK293T RXRa-UAS-bla, beta-lactamase ratio, 16 h; series mostly up to 76.8 µM; activation: at the top concentration; also: nearly all actives have a fitted effect of over 35% in size
Description: U.S. Tox21 Program National Center for Advancing Translational Sciences [NCATS] NIH Chemical Genomics Center [NCGC] U.S. Environmental Protection Agency [EPA] National Institutes of Environmental Health Sciences [NIEHS] National Toxicology Program [NTP] U.S. Food and Drug Administration [FDA] Tox21 Assay Overview: The Retinoid X receptor (RXR), a nuclear hormone receptor expressed in liver, spleen, placenta, epidermis, central nervous system. These receptors are able to form homo and heterodimers with other nuclear receptors and due to this heterodimerizing ability, RXR functions as master regulators producing diverse physiological effects. Three subtypes of RXR exist; alpha, beta and gamma. Retinoid X receptor alpha (RXR-alpha) has potential roles in metabolic signaling pathways, skin alopecia, dermal cysts, cardiac development, insulin sensitization etc. Therefore screening environmental chemicals on RXR-alpha signaling can be used for the studies focused on such therapeutic applications. For quantification of RXR-alpha ligands signaling, GeneBLAzer RXR alpha-UAS-bla HEK 293T (Life Technologies, Carlsbad, CA) cells containing a beta-lactamase reporter-gene under control of Retinoid X receptor-alpha response element were used to screen Tox21 10K library.
Tox21 Assay Protocol Summary: RXR-alpha HEK 293T cells were dispensed at 2,000 cells/6 uL of assay medium containing 2% charcoal-stripped FBS using a Multidrop Combi (ThermoFisher Scientific, Waltham, MA) dispenser. The assay was performed in black wall/clear-bottom 1536-well plates (Greiner Bio-One North America Inc. Monroe, NC). 9-cis retinoic acid was used as a positive control in the agonist mode screen. After the assay plates were incubated at 37 C and 5% CO2 for 5 hr, 23 nL of compounds dissolved in DMSO, positive controls or DMSO only were transferred to the assay plate by a Pintool station (Kalypsys, San Diego, CA). The assay plates were incubated at 37 C and 5% CO2 for 16 hr. One uL of LiveBLAzer B/G FRET substrate (Life Technologies) was added using a Flying Reagent Dispenser (Aurora Discovery, San Diego, CA) and the plates were incubated at room temperature for 2 hr. Fluorescence intensity (405 nm excitation, 460/530 nm emission) was measured using an Envision plate reader (PerkinElmer, Shelton, CT).
Potency is read from the fitted curve at half-maximal effect.

Sequence of Retinoic acid receptor RXR-alpha (Homo sapiens) (P19793 whole entry, looked up): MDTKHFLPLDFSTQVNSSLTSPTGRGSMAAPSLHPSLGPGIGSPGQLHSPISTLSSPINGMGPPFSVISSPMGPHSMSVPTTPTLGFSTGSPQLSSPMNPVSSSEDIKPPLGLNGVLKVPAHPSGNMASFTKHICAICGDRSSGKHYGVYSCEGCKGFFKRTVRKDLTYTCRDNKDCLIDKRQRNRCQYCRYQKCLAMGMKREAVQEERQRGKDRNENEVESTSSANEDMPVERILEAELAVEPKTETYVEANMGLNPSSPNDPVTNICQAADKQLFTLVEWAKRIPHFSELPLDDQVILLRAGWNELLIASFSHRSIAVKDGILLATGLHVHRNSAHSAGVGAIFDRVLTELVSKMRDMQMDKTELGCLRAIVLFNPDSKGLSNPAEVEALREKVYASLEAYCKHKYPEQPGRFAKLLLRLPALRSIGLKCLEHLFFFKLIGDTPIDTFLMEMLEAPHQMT

| Compound | activation | Potency |
| --- | --- | --- |
| Nc1ccc([N+](=O)[O-])cc1O | 0.362% (inactive) | – |
| NS(=O)(=O)c1cc2c(cc1Cl)NCNS2(=O)=O | 0.867% [at 35.3 µM] (inactive) | – |
| NS(=O)(=O)O | – | inactive |
| CN1CCc2cccc3c2[C@H]1Cc1ccc(O)c(O)c1-3 | 1.44% [at 35.3 µM] (inactive) | – |
| Nc1ccc(S(N)(=O)=O)cc1 | – | 5.52 µM (active) and inactive |
| CN(C)CCOC(c1ccccc1)c1ccccc1 | – | inactive |
| CCCCNC(=O)NS(=O)(=O)c1ccc(C)cc1 | – | inactive |
| CC1(C)S[C@@H]2[C@H](NC(=O)[C@H](N)c3ccccc3)C(=O)N2[C@H]1C(=O)O | – | inactive |
| O=S1(=O)OC(c2ccc(O)cc2)(c2ccc(O)cc2)c2ccccc21 | – | inactive |
| Cc1cn([C@H]2C=C[C@@H](CO)O2)c(=O)[nH]c1=O | – | inactive and 17.4 µM (active) |
| CNNCc1ccc(C(=O)NC(C)C)cc1 | – | inactive |
| O=c1[nH]cc(F)c(=O)[nH]1 | – | 28.2 µM (active) |
| CN1CCC[C@H]1c1cccnc1 | – | inactive |
| CC(C)NCC(O)c1ccc(O)c(O)c1 (stereo not given) | -2% [at 35.3 µM] (inactive) | – |
| C=C(C)C(=O)OCC(C)O (stereo not given) | – | inactive |
| C=CCc1ccc(O)c(OC)c1 | – | inactive |
| O=C1c2c(O)cccc2Cc2cccc(O)c21 | – | inactive |
| Cc1ncc([N+](=O)[O-])n1CCO | – | inactive |
| C[C@](N)(Cc1ccc(O)c(O)c1)C(=O)O | – | inactive |
| CC(=O)Nc1c(I)c(NC(C)=O)c(I)c(C(=O)O)c1I | – | inactive |

| Compound | activation | Potency |
| --- | --- | --- |
| CCc1nc(N)nc(N)c1-c1ccc(Cl)cc1 | – | inactive |
| O=c1[nH]cnc2c1ncn2[C@H]1CC[C@@H](CO)O1 | – | inactive |
| NC1CCCCC1 | 8.38% (inactive) | – |
| CC(C)c1c(C(=O)Nc2ccccc2)c(-c2ccccc2)c(-c2ccc(F)cc2)n1CC[C@@H](O)C[C@@H](O)CC(=O)O | -17.6% [at 35.3 µM] (inactive) | – |
| OC[C@H]1O[C@H](O[C@]2(CCl)O[C@H](CCl)[C@@H](O)[C@@H]2O)[C@H](O)[C@@H](O)[C@H]1Cl | – | inactive |
| Cc1ccc(S(=O)(=O)O)cc1 | – | inactive |
| Cn1c(=O)c2c(ncn2C)n(C)c1=O | – | inactive |
| CCCCOC(=O)c1ccc(O)cc1 | – | inactive |
| Oc1ccccc1 | – | inactive and 11 µM (active) |
| CCCC[P+](CCCC)(CCCC)CCCC | – | inactive |
| CC(=O)C(=O)O | – | inactive |
| COc1cccc(O)c1O | -14.8% (inactive) | – |
| CN(N=O)C(=O)N[C@@H]1[C@@H](O)[C@H](O)[C@@H](CO)O[C@@H]1O | -0.566% [at 35.3 µM] (inactive) | – |
| CCCCC(CC)C(=O)O (stereo not given) | – | inactive |
| O=C1NC(=O)C(c2ccccc2)(c2ccccc2)N1 | – | inactive |
| CCOC(N)=O | – | inactive |
| CCN(CC)C(=O)c1cccc(C)c1 | – | inactive |
| F[B-](F)(F)F | – | inactive |
| CN(C)C(=O)Nc1ccc(Cl)c(Cl)c1 | – | inactive and 19.5 µM (active) |
| CC(C)C(=O)Nc1ccc([N+](=O)[O-])c(C(F)(F)F)c1 | 10.3% [at 35.3 µM] (inactive) | – |

— PubChem BioAssay (Tox21)
